Bioassay records: PubChem, National Center for Advancing Translational Sciences (NCATS)
An excerpt weighted towards active compounds, which were near 10% of everything screened.
Lamin A splicing = qHTS Assay for Modulators of Lamin A Splicing; HeLa LMNA splicing GFP/RFP minigene ratio, 48 h; Potency, µM (titrated, usually from 46.1 µM), usual class: inhibitors; hit rate 0.01% among 200,000; active = well fitted inhibition curve with a large enough effect in the signal ratio, with a control signal flat, not every such curve was filed as active; inconclusive = small, poorly fitted or top-dose-only effect, or effect the other way, or a change in a side signal; the % refers to the signal ratio
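S3 HeLa stable clones carrying a lamin A-EGFP splicing minigene plus DsRed2 were seeded at 600 cells/well in Opti-MEM with 2% FBS, pin-dosed and incubated 48 h at 37°C. Acumen cytometry (488 nm) gave the GFP/RFP total-intensity ratio.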
PNC assembly inh = High Content Assay for Compounds that inhibit the Assembly of the Perinucleolar Compartment; PC3M PTB-GFP, PNC prevalence imaging, 16 h; active compounds read low; activity change (PNC), negative = inhibition, % at 10 µM; hit rate 3.1% among 140,000; AID 2417, 2010;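 active = readout at or below -70, meaning at least 70% loss of cells showing the perinucleolar compartment, a nuclear body marking cancer cells; inconclusive = readout between -30 and a set limit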
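Compounds are pinned in duplicate onto adhered PC3M cells stably expressing GFP-tagged PTB and incubated 16 h at 37 C. Cells are then fixed, nuclei stained with Hoechst, and PNC-positive cells counted.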
ALOX12 inhib = qHTS Assay for Inhibitors of 12-hLO (12-human lipoxygenase). AID 1452, 2008. Potency, µM (doses to about 57.1 µM), hits mostly inhibitors. purified 12-hLO, xylenol orange hydroperoxide absorbance. Polyunsaturated fatty acid lipoxygenase ALOX12 (Homo sapiens), P18054. hit rate 0.12% among 150,000; active = well fitted inhibition curve with a large enough effect; inconclusive = small, poorly fitted or top-dose-only effect; note: nearly all actives have a fitted effect of over 55% in size
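Hydroperoxide formation by human 12-lipoxygenase from 40 uM arachidonic acid was followed colorimetrically via ferric-xylenol orange complex, using the 573/405 nm absorbance ratio. Enzyme concentration was 150 nM, with 30 min reaction at room temperature.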
HPGD block = qHTS Assay for Inhibitors of HPGD (15-Hydroxyprostaglandin Dehydrogenase). Potency, µM, most hits filed as inhibitors. hit rate 4.3% among 150,000. 15-hydroxyprostaglandin dehydrogenase [NAD(+)] (Homo sapiens), P15428. AID 894, 2007. purified HPGD, NADH fluorescence kinetic, PGE2 substrate
Target sequence (P15428 whole entry, looked up): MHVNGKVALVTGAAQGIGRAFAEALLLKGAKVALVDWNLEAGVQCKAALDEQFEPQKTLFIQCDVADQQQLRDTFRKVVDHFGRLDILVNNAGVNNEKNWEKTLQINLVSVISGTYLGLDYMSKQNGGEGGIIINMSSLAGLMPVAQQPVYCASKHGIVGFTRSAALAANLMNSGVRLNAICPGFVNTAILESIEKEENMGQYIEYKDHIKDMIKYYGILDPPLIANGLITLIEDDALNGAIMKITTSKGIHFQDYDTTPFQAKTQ
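NADH formation kinetics: reaction with 30 uM PGE2 and 1 mM NAD+ (final), 20 nM enzyme, Tris-HCl pH 8 with Tween 20, after 15 min compound preincubation at room temperature. Fluorescence change, last versus first of five reads.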
ALDH1A1 inh = qHTS Assay for Inhibitors of Aldehyde Dehydrogenase 1 (ALDH1A1). Purified ALDH1A1, NADH fluorescence, propionaldehyde substrate. Potency, µM (highest dose often 75.3 µM), actives largely listed as inhibitors. hit rate 7.3% among 220,000. AID 1030, 2008
Hits are given with their value; n = inactive; u = inconclusive; x = no result given; [ ] = dose if it differs, or a comment. Unless noted, calls come from the whole dose curve; as a rule, active = well fitted inhibition curve with a large enough effect (not every such curve was filed as active); inconclusive = small, poorly fitted or top-dose-only effect, or another doubt; inactive = no such curve, though single readings can be large or run the other way.

SMILES	Lamin A splicing	PNC assembly inh	ALOX12 inhib	HPGD block	ALDH1A1 inh
CN(C)c1ccc(/C=[N+](\[O-])C2N(c3ccccc3)C(=S)SC2(C)C)cc1 (centres undefined)	n	n	n	n	22µM
CCCCNc1nc(C)nc2c1nc(-c1ccccc1)n2CC1CCCN1CC (centres undefined)	x	x	n	u	u
Cc1cccnc1NC(=S)NCc1ccco1	x	x	x	x	13µM
Cc1ccc(S(=O)(=O)N(C)C)cc1NC(=S)N1CCc2ccccc21	n	x	x	x	25µM
CN(Cc1ccncc1)C1CC(=O)N(c2ccc(F)cc2)C1=O (centres undefined)	x	x	x	x	18µM
Cc1cc(-c2n[nH]c(=S)n2Cc2ccccc2)cs1	n	n	n	u	u
c1ccc(-c2cnc(-c3ccccc3)nc2)cc1	n	n	n	n	n
O=C(NCc1cccnc1)C(=O)NCC1OCCN1S(=O)(=O)c1ccc(Cl)cc1 (centres undefined)	u	-119	n	n	n
Oc1ccc(Cl)cc1-c1cc(-c2cccc(Br)c2)n[nH]1	u	n	n	3.2µM	n
COc1ccc(CNC(=O)c2csc(Cc3ccc(Cl)cc3)n2)cc1	n	-106	n	n	n
N#CCCn1c(=O)c(-c2ccc(F)cc2)nc2cnc(Oc3ccccc3)nc21	x	x	n	n	u
COc1cc(S(=O)(=O)N2CCN(c3ccccc3F)CC2)c(OC)cc1Cl	u	n	n	n	25µM
Cc1cc(=O)oc2cc(OC(=O)c3ccco3)ccc12	x	x	x	x	n
COc1ccc(-c2cnc(N)n2CC2CCCO2)cc1 (centres undefined)	n	u	n	n	40µM
Cn1c(SCC(=O)N2CCN(S(=O)(=O)c3ccccc3)CC2)nc2ccccc21	n	n	n	n	n
CSC1=NC(C)(C)C=C(/C=C/c2ccc(Cl)cc2Cl)N1	u	x	x	x	n
CCCOc1cccc(C2/C(=C(/O)c3ccc(OC)cc3)C(=O)C(=O)N2CCN(C)C)c1 (centres undefined)	n	n	n	n	16µM
COc1ccc([C@@H]2[C@@H](O)[C@H](O)[C@@H](C)N2C)cc1OC	x	x	x	n	n
CC1CCC(C(=O)O)([C@H](Br)C(=O)O)CC1 (some centres undefined)	x	x	n[11.4 µM]	n	n[13.5 µM]
O=C(NCc1ccccc1Cl)c1ccc2c(c1)ncn2-c1cccc(F)c1	n	x	x	x	x
CCCCN(CC)C(=O)CSc1cc(=O)n(C)c2ccccc12	n	n	n	7.1µM	u
CN(C)CCC(=O)c1ccc2c(c1)OCO2	u	n	n	n	0.0224µM
Cc1cc(C)cc(NC(=S)NCCc2ccc(S(N)(=O)=O)cc2)c1	n	n	n	n	u
O=C(NCCN1CCN(Cc2ccccc2)CC1)C1c2ccccc2C(=O)N2CCc3ccccc3C12 (centres undefined)	n	n	n	n	n
CCCCCCCCCCCCCCC1CO1 (centres undefined)	x	x	n	n	n
SMILES	Lamin A splicing	PNC assembly inh	ALOX12 inhib	HPGD block	ALDH1A1 inh
COc1ccc(C(=O)CC(=O)C(=O)NCCc2cccc(C)c2)cc1	u	n	n	n	2.2µM
COc1ccc(N2C(=O)CC(N3CCN(S(=O)(=O)c4cc(C)ccc4C)CC3)C2=O)cc1 (centres undefined)	n	x	x	x	n
CC(C)(C)NC(=O)C1CCN(c2ccc(S(=O)(=O)N3CCOCC3)cc2Cl)CC1	n	x	x	x	n
COc1ccc(C(=O)Nc2cc(C(=O)c3ccccc3)c(C)oc2=O)cc1	n	n	u	n	20µM
Cc1cccc(NS(=O)(=O)c2ccc3c(c2)n(C)c(=O)n3C)c1C	n	x	x	x	x
CC(C)OCCCNC(=O)C1CCC(CNS(=O)(=O)c2ccc(Cl)cc2)CC1 (centres undefined)	u	n	n	n	u
CCOC(=O)c1c(C)[nH]c(C)c1S(=O)(=O)N1CCC(C(=O)N2CCN(c3cccc(C)c3C)CC2)CC1	n	x	x	x	x
O=C(O)C1CCCN1C(=O)c1cncc(Br)c1 (centres undefined)	n	n	n	n	20µM
CCCCn1c(O)c(N=Nc2ccccn2)c2ccccc21	u	n	n	n	u
